SARS PLpro yeast: qHTS of Yeast-based Assay for SARS-CoV PLP. S. cerevisiae expressing SARS-CoV PLpro, growth rescue. Potency, µM (highest dose often 32.9 µM), for inactives: at the highest dose activity, positive = growth rescue, usual class: activators. hit rate 0.19% among 330,000. AID 485353, 2010; calls by dose curve; also: potency is read from the fitted curve at half-maximal effect; 0% is about no effect; nearly all actives have a fitted effect of over 55% in size
Cycloheximide cs: Cycloheximide Counterscreen for Small Molecule Inhibitors of Shiga Toxin; hit rate 12% among 300,000; max response, %; cell reporter, cycloheximide protein synthesis inhibition counterscreen; in the data active = max response mostly above about 13%, no sharp cut-off; inactive = mostly below about 14%; also: read at 38.3 µM for the half of the compounds with a filed dose; 0% is about no effect
Pf growth 96h: Primary qHTS for delayed death inhibitors of the malarial parasite plastid, 96 hour incubation; hit rate 6.9% among 320,000; Potency, µM (series often up to 28.7 µM), for the others: at the top dose activity change, negative = inhibition, most hits filed as inhibitors; P. falciparum luciferase reporter growth, 96 h; also: potency is read from the fitted curve at half-maximal effect; % is scaled to controls: 0 for no effect and ±100 for the full control effect
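Plates of compound plus infected erythrocytes (2% hematocrit, 0.05% parasitemia final) incubate 96 hours, 37 C, 5% CO2. Detection reagent added; reduced luminescence from the parasites' luciferase reporter flags inhibition.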
Pf growth 48h: Primary qHTS for delayed death inhibitors of the malarial parasite plastid, 48 hour incubation; P. falciparum luciferase growth in erythrocytes, 48 h; Potency, µM (series often up to 28.7 µM), for the others: top-dose activity change, negative = inhibition, most hits filed as inhibitors; hit rate 5.9% among 310,000; also: potency is read from the fitted curve at half-maximal effect; % is scaled to controls: 0 for no effect and ±100 for the full control effect
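Here the parasites carry a stable luciferase gene and grow inside erythrocytes in Albumax-based RPMI medium with compound for one erythrocytic cycle. Activity is scored as loss of luminescent signal.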
Shiga toxin inh: A qHTS for Small Molecule Inhibitors of Shiga Toxin; Vero cells, Shiga toxin protein synthesis inhibition reporter; hit rate 9.2% among 290,000; AID 2315, 2010; inhibition, % at 38.7 µM; in the data active = inhibition mostly above about 28%, no sharp cut-off; inactive = mostly below about 43%; also: 0% is about no effect
AMA1 RON2 block: qHTS for Inhibitors of AMA1-RON; Towards Development of Antimalarial Drug Lead: Primary Screen | Plasmodium falciparum AMA1 (3D7) - RON2 peptide interaction | AlphaScreen AMA1-biotinylated RON2 peptide binding | Potency, µM (series often up to 58.2 µM), for the others: at the top dose activity change, negative = inhibition, most hits filed as inhibitors | hit rate 0.2% among 360,000;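 also: potency is read from the fitted curve at half-maximal effect; 0% = vehicle wells and -100% = peptide control; nearly all actives have a fitted effect of over 45% in size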
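AMA1 (3D7) with his tag at 25 nM final met compounds first, then biotinylated RON2 peptide at 25 nM; detection used donor plus acceptor beads, 10 µg/mL apiece, read by AlphaScreen after 30 min at room temperature.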
The depositor's hits bear a star; [ ] = dose if it differs, or a comment. An excerpt weighted towards active compounds, which were near 19% of everything screened. Unless noted, calls follow the shape of the dose curve; as a rule, active = well fitted curve in the direction sought with a large enough effect; inconclusive = small, poorly fitted or top-dose-only effect, or another doubt; inactive = no such curve, though single readings can be large; an effect the other way counts as inactive or inconclusive.

Results for CCOc1cc(-c2sc(Nc3ccccc3)n[n+]2C)ccc1OC ?
SARS PLpro yeast: 6%; Cycloheximide cs: 2; Pf growth 96h: 4%; Pf growth 48h: inconclusive; Shiga toxin inh: 6; AMA1 RON2 block: -1%

Results for O=C(NCCCN1CCCC1=O)c1cccc(S(=O)(=O)Nc2ccc(Br)cc2)c1 ?
SARS PLpro yeast: 0%; Pf growth 96h: inconclusive; Pf growth 48h: inconclusive; AMA1 RON2 block: 5%

What do the screens show for `CCOC(=O)C1(CC2CCCCO2)CCN(S(=O)(=O)c2c(C)nn(C)c2C)CC1` (stereo not given)?
SARS PLpro yeast: -1%; Cycloheximide cs: -1; Pf growth 96h: inconclusive; Pf growth 48h: -26%; Shiga toxin inh: 15; AMA1 RON2 block: 18%

Results for Cc1cc2oc(C(=O)Nc3ccc(S(=O)(=O)Nc4nccs4)cc3)cc(=O)c2cc1Cl ?
SARS PLpro yeast: inconclusive; Cycloheximide cs: -4; Pf growth 96h: 13µM*; Pf growth 48h: 17%; Shiga toxin inh: -9; AMA1 RON2 block: -7%

What do the screens show for `Cc1ccc(N=C2NC(=O)/C(=C/c3cccn3C)S2)cc1`?
SARS PLpro yeast: -1%; Cycloheximide cs: 37*; Pf growth 96h: inconclusive; Pf growth 48h: 95%; Shiga toxin inh: 79*; AMA1 RON2 block: inconclusive

Results for N#C/C(=C\c1cccnc1)C(=O)Nc1ccc(C(=O)O)cc1 ?
SARS PLpro yeast: 2%; Cycloheximide cs: -2; Pf growth 96h: -22%; Pf growth 48h: 4%; Shiga toxin inh: -6; AMA1 RON2 block: -11%

Results for O=C(COc1ccc(Cl)cc1Br)Nc1ccncc1 ?
SARS PLpro yeast: -21%; Cycloheximide cs: 58*; Pf growth 96h: inconclusive; Pf growth 48h: 1%; Shiga toxin inh: 47*; AMA1 RON2 block: 0%

How did CCOc1cc(C=O)ccc1OCc1cc(=O)n2cc(C)ccc2n1 do in these assays?
SARS PLpro yeast: 3%; Cycloheximide cs: -4; Pf growth 96h: 4%; Pf growth 48h: 7%; Shiga toxin inh: -13; AMA1 RON2 block: 1%

Results for CCCOc1ccc(N2CC(C(=O)Nc3ccc(N4CCOCC4)cc3)CC2=O)cc1 (stereo not given) ?
SARS PLpro yeast: 0%; Cycloheximide cs: -3; Pf growth 96h: -18%; Pf growth 48h: -6%; Shiga toxin inh: 16; AMA1 RON2 block: 0%

What do the screens show for `COc1ccc2nc(SC(C(=O)c3ccccc3)c3ccccc3)nc(C)c2c1` (stereo not given)?
SARS PLpro yeast: 11%; Cycloheximide cs: 1; Pf growth 96h: 13µM*; Pf growth 48h: inconclusive; Shiga toxin inh: -5; AMA1 RON2 block: -19%

What do the screens show for `C/C(=N\Nc1ccc(C(=O)O)cc1)c1ccc(Cl)s1`?
SARS PLpro yeast: 2%; Cycloheximide cs: 40*; Pf growth 96h: inconclusive; Pf growth 48h: 148%; Shiga toxin inh: 62*; AMA1 RON2 block: -7%

What do the screens show for `CCCCc1nc2cc(C(=O)N3CCC[C@H]3CO)ccc2o1`?
SARS PLpro yeast: 2%; Cycloheximide cs: 20*; Pf growth 96h: inconclusive; Pf growth 48h: 58%; Shiga toxin inh: 39*; AMA1 RON2 block: 3%

Results for Cc1cc(NC(=O)Cc2ccsc2)ccc1Br ?
SARS PLpro yeast: -3%; Cycloheximide cs: 33*; Pf growth 96h: 44%; Pf growth 48h: 51%; Shiga toxin inh: 69*; AMA1 RON2 block: 1%

What do the screens show for `CC1=C(C(=O)N2CCOCC2)CC(CC(=O)NCc2cccc3ccccc23)C(=O)N1Cc1ccccc1` (stereo not given)?
AMA1 RON2 block: -12%

How did CCC(=O)NC(=S)Nc1ccc(NC(=O)c2cccc([N+](=O)[O-])c2C)cc1 do in these assays?
SARS PLpro yeast: inconclusive; Cycloheximide cs: -2; Pf growth 96h: -25%; Pf growth 48h: 7%; Shiga toxin inh: -11; AMA1 RON2 block: -7%

What do the screens show for `Cc1csc(NC(=O)CCc2c(C)nc3cc(-c4ccc(Cl)cc4)nn3c2C)n1`?
SARS PLpro yeast: -8%; Cycloheximide cs: 1; Pf growth 96h: 15µM*; Pf growth 48h: inconclusive; Shiga toxin inh: 13; AMA1 RON2 block: -2%

What do the screens show for `O=C(NCC1COc2ccccc2O1)c1ccc(NC(=O)C2CCCO2)cc1` (stereo not given)?
SARS PLpro yeast: inconclusive; Cycloheximide cs: 15*; Pf growth 96h: 23%; Pf growth 48h: 21%; Shiga toxin inh: 37*; AMA1 RON2 block: 3%

How did CCCCc1nc2cc(C(=O)N3CCC(O)CC3)ccc2o1 do in these assays?
SARS PLpro yeast: 4%; Cycloheximide cs: 38*; Pf growth 96h: -26%; Pf growth 48h: 153%; Shiga toxin inh: 47*; AMA1 RON2 block: -3%

What do the screens show for `COc1cccc(/C(O)=C2/C(=O)C(=O)N(CCN(C)C)C2c2ccccn2)c1` (stereo not given)?
SARS PLpro yeast: 6%; Cycloheximide cs: 11; Pf growth 96h: inconclusive; Pf growth 48h: 35%; Shiga toxin inh: 41; AMA1 RON2 block: 54%

What do the screens show for `COc1cc(C2C(C#N)=C(N)Oc3cc(C)n(CCN4CCOCC4)c(=O)c32)cc(OC)c1OC` (stereo not given)?
SARS PLpro yeast: 1%; Cycloheximide cs: 41*; Pf growth 48h: inconclusive; Shiga toxin inh: 52; AMA1 RON2 block: 6%

How did Cc1ccc(C)c2[nH]c(=O)c(CN(Cc3cccs3)C(=S)NCc3ccco3)cc12 do in these assays?
SARS PLpro yeast: 20%; Cycloheximide cs: 1; Pf growth 96h: 28%; Pf growth 48h: 10µM*; Shiga toxin inh: -4; AMA1 RON2 block: -3%

How did O=Nc1c(O)[nH]c2ccc(F)cc12 do in these assays?
SARS PLpro yeast: -1%; Cycloheximide cs: -3; Pf growth 96h: -18%[5.75 µM]; Pf growth 48h: 3%; Shiga toxin inh: 11; AMA1 RON2 block: -4%

Results for Cc1cccc(-n2ncc3c(N(C)C4CCCCC4)ncnc32)c1 ?
SARS PLpro yeast: 0%; Cycloheximide cs: 90*; Pf growth 96h: 134%; Pf growth 48h: 22%; Shiga toxin inh: 127*; AMA1 RON2 block: -4%

Results for O=C(c1ccc(S(=O)(=O)Cc2cc(F)ccc2F)c([N+](=O)[O-])c1)N1CCCCC1 ?
SARS PLpro yeast: 3%; Cycloheximide cs: 4; Pf growth 96h: 72%; Pf growth 48h: 15µM*; Shiga toxin inh: -14; AMA1 RON2 block: -4%

How did COCCN1C(=O)N[C@@H](c2ccco2)C(C(=O)OC)=C1C do in these assays?
AMA1 RON2 block: 10%

Results for COc1cc(CNC[C@H]2O[C@@H](n3ccc(N)nc3=O)[C@H](O)[C@@H]2O)ccc1OCc1ccc(C)cc1 ?
AMA1 RON2 block: 11%

What do the screens show for `O=S(=O)(NCCc1ccccc1)c1cccs1`?
SARS PLpro yeast: 0%; Cycloheximide cs: -2; Pf growth 96h: 26%; Pf growth 48h: 17%; Shiga toxin inh: -7; AMA1 RON2 block: 18%

Screens (PubChem)
